# Measurements: PubChem BioAssay (NCATS)
# Values without a mark were called inactive. Records with an inconclusive call do not appear. Active and inactive are the calls of the source. Calls come from the whole dose curve; as a rule, active = well fitted curve in the direction sought with a large enough effect; inconclusive = small, poorly fitted or top-dose-only effect, or another doubt; inactive = no such curve, though single readings can be large; an effect the other way counts as inactive or inconclusive.
# Tested on: not listed separately
# Experiment: Dual reporter qHTS for agonist of Pregnane X Receptor (hPXR) against the NCATS DSHEA and TCM libraries: Fluorescence readout (AID 1920058); note: 0% is about no effect
# Conditions: PXR dual reporter cells; series mostly up to 40 µM
# How it was run: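 Viability readout (CellTiter-Fluor, 405/540 nm, 1 h) from agonist-mode PXR dual reporter in hPXR-Luc HepG2 cells. Substances ~24 h, 37 °C, 5% CO2; rifampicin reference, tetraoctyl ammonium bromide cytotoxic control.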
row,SMILES,outcome
1,COc1ccc2ccc(=O)oc2c1,inactive
2,NC(Cc1c[nH]c2ccccc12)C(=O)O (configuration not stated),inactive
3,O=C(/C=C/c1ccc(O)c(O)c1)OC(Cc1ccc(O)c(O)c1)C(=O)O (configuration not stated),inactive
4,O=c1ccc2ccc(O)cc2o1,inactive
5,COC(=O)C1=CO[C@@H](C)[C@H]2CN3CCc4c([nH]c5ccccc45)[C@@H]3C[C@H]12,inactive
6,C=C(C)[C@H]1CC=C(C)C(=O)C1,inactive
7,C=C[C@](C)(O)CCC=C(C)C,inactive
8,O=c1cc(-c2ccc(O)cc2)oc2cc(O[C@H]3OC(CO)C(O)C(O)C3O)cc(O)c12 (some centres not stated),inactive

# Biological target: Nuclear receptor subfamily 1 group I member 2 (Homo sapiens) (UniProt O75469)
# Experiment: Dual reporter qHTS for agonist of Pregnane X Receptor (hPXR) against the NCATS DSHEA and TCM libraries: Luminescence readout (AID 1920059); note: 0% is about no effect
# Conditions: hPXR dual reporter cells, luciferase luminescence agonist; series mostly up to 40 µM
# How it was run: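 hPXR-Luc HepG2 cells, 2000/well in 5% charcoal-stripped FBS medium, attached 5 h, then exposed 24 h at 37C to compounds. Viability by CellTiter-Fluor, then luciferase luminescence with ONE-Glo.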
# Nuclear receptor subfamily 1 group I member 2 (Homo sapiens), sequence (O75469 whole entry, looked up): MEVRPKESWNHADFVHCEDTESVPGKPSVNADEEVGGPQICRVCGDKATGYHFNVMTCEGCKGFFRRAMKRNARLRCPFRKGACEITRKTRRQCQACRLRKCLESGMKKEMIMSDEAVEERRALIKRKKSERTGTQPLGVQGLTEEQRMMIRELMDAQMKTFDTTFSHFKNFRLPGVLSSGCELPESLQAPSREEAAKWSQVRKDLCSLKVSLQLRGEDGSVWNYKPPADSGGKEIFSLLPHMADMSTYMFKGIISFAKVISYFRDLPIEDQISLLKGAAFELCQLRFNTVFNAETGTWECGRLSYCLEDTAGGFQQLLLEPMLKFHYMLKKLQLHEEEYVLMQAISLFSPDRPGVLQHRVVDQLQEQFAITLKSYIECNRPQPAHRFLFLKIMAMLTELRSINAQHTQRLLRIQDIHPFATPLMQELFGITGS
row,SMILES,outcome
1,COc1ccc2ccc(=O)oc2c1,inactive
2,NC(Cc1c[nH]c2ccccc12)C(=O)O (configuration not stated),inactive
3,O=C(/C=C/c1ccc(O)c(O)c1)OC(Cc1ccc(O)c(O)c1)C(=O)O (configuration not stated),inactive
4,O=c1ccc2ccc(O)cc2o1,inactive
5,C=C(C)[C@H]1CC=C(C)C(=O)C1,inactive
6,O=c1cc(-c2ccc(O)cc2)oc2cc(O[C@H]3OC(CO)C(O)C(O)C3O)cc(O)c12 (some centres not stated),inactive

# Biological target: Nuclear receptor subfamily 1 group I member 2 (Homo sapiens) (UniProt O75469)
# Experiment: Dual reporter qHTS for antagonist of Pregnane X Receptor (hPXR) against the NCATS DSHEA and TCM libraries: Luminescence Readout (AID 1920060);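 note: HepG2 cells carrying hPXR luciferase reporter stimulated with rifampicin at 2 µM; 0% is about no effect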
# Conditions: hPXR dual reporter cells, luciferase luminescence, antagonist mode; series mostly up to 40 µM
# How it was run: (§1)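 hPXR-Luc HepG2 cells exposed 24 h at 37 C to compounds with 2 uM rifampicin in antagonist mode; luciferase luminescence measured by ONE-Glo, with CellTiter-Fluor viability read beforehand.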
row,SMILES,outcome
1,COc1ccc2ccc(=O)oc2c1,inactive
2,NC(Cc1c[nH]c2ccccc12)C(=O)O (configuration not stated),inactive
3,O=c1ccc2ccc(O)cc2o1,inactive
4,COC(=O)C1=CO[C@@H](C)[C@H]2CN3CCc4c([nH]c5ccccc45)[C@@H]3C[C@H]12,inactive
5,C=C(C)[C@H]1CC=C(C)C(=O)C1,inactive
6,C=C[C@](C)(O)CCC=C(C)C,inactive
7,O=c1cc(-c2ccc(O)cc2)oc2cc(O[C@H]3OC(CO)C(O)C(O)C3O)cc(O)c12 (some centres not stated),inactive

# Tested on: not listed separately
# Experiment: Dual reporter qHTS for antagonist of Pregnane X Receptor (hPXR) against the NCATS DSHEA and TCM libraries: Fluorescence Readout (AID 1920061); note: 0% is about no effect
# Conditions: PXR dual reporter cells, antagonist mode; series mostly up to 40 µM
# How it was run: as §1
row,SMILES,outcome
1,COc1ccc2ccc(=O)oc2c1,inactive
2,NC(Cc1c[nH]c2ccccc12)C(=O)O (configuration not stated),inactive
3,O=C(/C=C/c1ccc(O)c(O)c1)OC(Cc1ccc(O)c(O)c1)C(=O)O (configuration not stated),inactive
4,O=c1ccc2ccc(O)cc2o1,inactive
5,COC(=O)C1=CO[C@@H](C)[C@H]2CN3CCc4c([nH]c5ccccc45)[C@@H]3C[C@H]12,inactive
6,C=C(C)[C@H]1CC=C(C)C(=O)C1,inactive
7,C=C[C@](C)(O)CCC=C(C)C,inactive
8,O=c1cc(-c2ccc(O)cc2)oc2cc(O[C@H]3OC(CO)C(O)C(O)C3O)cc(O)c12 (some centres not stated),inactive

# Tested on: not listed separately
# Experiment: qHTS profiling for inhibitors of Plasmodium falciparum proliferation (AID 504749);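 note: 0% = DMSO vehicle and full inhibition = artemisinin control; nearly all actives have a fitted effect of over 60% in size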
# Conditions: P. falciparum in erythrocytes, SYBR Green DNA, 72 h; at 12.8 µM (top of the series); parasite line A
# How it was run: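 Each compound contacts P. falciparum-infected red blood cells for 72 h at 37 C; lysis buffer (Tris, EDTA, saponin, Triton X, SYBR Green I) is added and fluorescence measured next morning; values normalized to controls.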
row,SMILES,"activity, negative = inhibition [%]"
1,CN(C)CC/C=C1\c2ccccc2CSc2ccccc21,4.44
2,C[C@@H]1CCC[C@H](C)N1NC(=O)c1ccc(Cl)c(S(N)(=O)=O)c1,12.8
3,CC(C)N1CCN(c2ccc(OC[C@@H]3CO[C@@](Cn4cncn4)(c4ccc(Cl)cc4Cl)O3)cc2)CC1,5.81
